# Bioassay records as filed in PubChem BioAssay.
# Cruzain inh Det: qHTS Assay for Promiscuous and Specific Inhibitors of Cruzain (with detergent); Cruzipain (Trypanosoma cruzi), P25779; purified cruzain, Z-FR-AMC fluorescence, 0.01% Triton; Potency, µM, without a hit: max response, negative = inhibition, usual class: inhibitors; hit rate 0.43% among 200,000; AID 1478, 2009;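 further: plate controls were neutral wells for no effect and buffer without enzyme for full effect; nearly all actives have a fitted effect of over 40% in size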
# Target sequence (P25779 123-467 limits assumed): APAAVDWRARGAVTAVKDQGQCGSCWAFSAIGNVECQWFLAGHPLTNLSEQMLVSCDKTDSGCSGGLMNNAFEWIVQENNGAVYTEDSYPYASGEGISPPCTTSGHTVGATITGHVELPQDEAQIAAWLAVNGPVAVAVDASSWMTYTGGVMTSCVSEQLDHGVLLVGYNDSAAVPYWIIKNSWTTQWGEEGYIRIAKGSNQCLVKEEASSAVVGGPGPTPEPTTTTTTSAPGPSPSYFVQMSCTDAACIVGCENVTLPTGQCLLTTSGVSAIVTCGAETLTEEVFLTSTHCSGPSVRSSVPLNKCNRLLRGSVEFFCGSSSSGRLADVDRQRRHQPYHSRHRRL
#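 Z-FR-AMC hydrolysis (2 uM substrate) by cruzain (1.5 nM) monitored kinetically at ex 360/em 450 nm after 15 min room-temperature compound exposure; 0.01% Triton X-100, pH 5.5, 5 mM DTT.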
# Cruzain inh noDet: qHTS Assay for Promiscuous and Specific Inhibitors of Cruzain (without detergent) | Potency, µM, inactives show max response, negative = inhibition, usual class: inhibitors | Cruzipain (Trypanosoma cruzi), P25779 | purified cruzain, Z-FR-AMC fluorescence, no detergent | hit rate 2.3% among 200,000;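 further: plate controls were enzyme without inhibitor for no effect and buffer without enzyme for full effect; nearly all actives have a fitted effect of over 40% in size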
#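 Purified cruzain at 1.5 nM, pre-incubated 15 min with compound at room temperature in 100 mM sodium acetate pH 5.5, 5 mM DTT, 0.00005% Triton X-100. Reaction started with 2 uM Z-FR-AMC; AMC fluorescence increase over 60 s gives rate.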
# * = called active by the depositor; ? = inconclusive; ! = not confirmed by another sample. This is a sample that favours compounds with a hit; in the whole collection about 2.4% have one here. The call rests on the fitted dose curve; in most records, active means well fitted curve in the direction sought with a large enough effect; inconclusive means small, poorly fitted or top-dose-only effect, or another doubt; inactive means no such curve, though single readings can be large; an effect the other way counts as inactive or inconclusive. Potency means the concentration at half of the fitted maximal effect.
SMILES,Cruzain inh Det,Cruzain inh noDet
O=C(N1CCOCC1)N1CCC(n2nnc3cc(F)ccc32)CC1,1.2%,-2.6%
O=C(Cc1sc(-c2ccccc2)nc1-c1ccccc1)Nc1ccc(Cl)cc1,5.6%,?
CC(=O)C1=C(C)NC(SCC(=O)c2ccc(Cl)cc2)=C(C#N)C1c1ccco1 (stereo not given),-8.8%,-29.8%
CCN(CC)C(=O)N1CCn2c(nc3ccccc32)C1,-1.2%,-0.9%
CN(C)c1oc(COc2ccc(F)cc2)nc1C#N,-1.5%,-1.1%
CCCCC(=O)Nc1nc(C)c(-c2csc(Nc3cc(Cl)ccc3OC)n2)s1,0.5%,10µM*
Cc1ccc(/C=C2\SC(=S)N(Cc3ccccc3)C2=O)o1,-12.6%,?
COc1ccc(-c2cc(=O)oc3cc4occ(C)c4cc23)cc1,-1.9%,-16.9%
COC(=O)CSc1nc2c(c(-c3ccco3)c1C#N)CCCC2,28.2µM*,20µM*
CCC(C(=O)NC1CCCC1)N(C(=O)Cn1nnc(-c2cccs2)n1)c1cnc2ccccc2c1 (stereo not given),0.3%,6.8%
O=C(NCC1CCCO1)c1cc2n(n1)C(C(F)(F)F)CC(c1ccc(F)cc1)N2 (stereo not given),2.7%,?
CCOC(=O)c1cnc2cc(-c3ccc(Cl)cc3)nn2c1-c1ccccc1,-1.6%,7.1%
CCOC(=O)C1CCC(CN(Cc2ccccc2C)S(=O)(=O)c2ccc([N+](=O)[O-])cc2)CC1 (stereo not given),-2.1%,-23.7%
CCOC(=O)c1c(NC(=S)Nc2ccccc2)sc2c1CCCCC2,-4.7%,-14.9%
CN1CCN(C(=O)c2ccc(C3SCC(=O)N3Cc3ccco3)cc2)CC1 (stereo not given),3.3%,-5.3%
O=C(COC(=O)c1sc2ccccc2c1Cl)Nc1ncc(Cl)cc1Cl,-4.6%,?
Cc1cccc(NC(=O)c2nc[nH]c2C(=O)Nc2ccccc2[N+](=O)[O-])c1,-1.1%,10µM*
COc1ccc(C(C(=O)NC2CCCC2)N(C(=O)c2ccoc2C)c2ccc(C)cc2)cc1 (stereo not given),2.3%,-0.8%
COC(=O)C(C)NC(=O)C(C)NC(=O)OCc1ccccc1 (stereo not given),0.0%,-3.5%
COc1ccc(C(=O)Nc2nc(-c3ccc([N+](=O)[O-])cc3)c(-c3ccc(OC)cc3)s2)cc1,1.7%,10µM*
NC(N)=NOCCC(N)C(=O)O (stereo not given),3.3%,2.9%
CCCOc1cc(C)c(S(=O)(=O)N2CCN(C)CC2)cc1C,-2.1%,6.1%
CC1=C(C(=O)c2ccccc2)C(c2cn(-c3ccccc3)nc2-c2ccc(Cl)cc2)NC(=S)N1 (stereo not given),3.3%,10µM*
CCOC(=O)c1sc(N(Cc2ccccc2)C(=O)COC(=O)c2ccccc2O)nc1C,-6.6%,-15.7%
O=S(=O)(N/N=C\c1cn(-c2ccccc2)nc1-c1ccccc1)c1ccccc1,-3.1%,?
SMILES,Cruzain inh Det,Cruzain inh noDet
O=S(=O)(Nc1ccc(-c2nc3cccnc3s2)cc1)c1cccs1,-3.0%,12.6µM*
Cc1nc(CNS(=O)(=O)c2ccc3ccccc3c2)cs1,2.5%,-2.6%
COC(=O)c1c(-c2ccc(C)cc2)csc1NC(=S)NC(=O)c1cc(OC)cc(OC)c1,-4.2%,3.98µM*
CCOC(=O)c1c(NC(=O)C(C)N2CCN(S(=O)(=O)c3cccs3)CC2)sc2c1CCC(C)C2 (stereo not given),-0.6%,7.94µM*
CCCOc1ccc(C(=O)NNC(=S)NC(=O)c2cc(-c3ccc(Cl)cc3)nc3ccccc23)cc1,2.7%,?
Cc1cccc(NC(=O)Cn2c(=O)n(Cc3ccc4c(c3)OCO4)c(=O)c3ccccc32)c1,-6.0%,20µM*
N#CC(C(=O)Nc1ccccc1)=C1Nc2ccccc2N1,-3.8%,-8.0%
COc1ccc(-c2cnnc(N/N=C/c3ccc(OC)c(OC)c3)n2)cc1,-8.9%,4.9%
Cc1cccn2c(=O)c3cc(C(=O)NCCc4ccccc4)c(=N)n(CCCn4ccnc4)c3nc12,0.2%,?
O=S(=O)(Nc1nc2ccccc2nc1N1CCN(c2ccccc2)CC1)c1ccc(F)cc1,-3.4%,31.6µM*
Cc1ccc(-n2c(SCC(=O)NCCN3C(=O)CSC3=O)nnc2-c2ccccc2F)cc1,-1.2%,12.1%
COc1ccc(/C=C/C(=O)Nc2ccc(OC)cc2[N+](=O)[O-])cc1,-1.6%,-6.8%
Cc1c(/C=C(\C#N)C(=O)Nc2cccc(Cl)c2)c2ccccc2n1Cc1ccccc1Cl,-0.9%,1.58µM*
N/C(COc1ccc(Cl)cc1Cl)=N\NS(=O)(=O)c1ccccc1,-3.8%,5.6%
CC(C)C(c1nnnn1C1CCCC1)N1CCc2ccccc21 (stereo not given),0.0%,1.9%
COc1ccc(OC)c(NC=C2C(=O)OC(C)(C)OC2=O)c1,-1.8%,-2.7%
COC(=O)CSc1nc(N)c2c3c(sc2n1)C(c1ccccc1)SC(c1ccccc1)C3 (stereo not given),?,12.6µM*
O=C(Cc1ccccc1)Nc1ccc(N2CCCC2)cc1,?,12.6µM*
O=C(CSc1nnnn1C1CCCCC1)N1c2ccccc2Sc2ccccc21,3.7%,?
CC(/C=C/c1ccc(N(C)C)cc1)=N\N=C(/N)SC1CC(=O)N(c2ccc(C(=O)O)cc2)C1=O (stereo not given),?,10µM*
Nc1ccc2cc3ccccc3cc2c1,0.5%,12.6µM*
CCCNC(=O)c1ccc2nc(-c3ccccc3)c(-c3ccccc3)nc2c1,-9.1%,?
O=C(CN1c2ccccc2Sc2ccccc21)NNC(=S)Nc1ccc(Cl)cc1Cl,7.5%,10µM*
CCN(CC)S(=O)(=O)c1ccc(Cl)c(NC(=O)COc2ccc(OC)cc2[N+](=O)[O-])c1,-1.5%,12.6µM*
O=C(O)CCN1C(=O)C(=C2CCCCCC2)SC1=S,-0.7%,-2.0%
SMILES,Cruzain inh Det,Cruzain inh noDet
Cc1nn(-c2ccccc2)c(/N=C/c2ccc(O)cc2)c1-c1ccccc1,-6.9%,5.3%
Cc1cccc2c1N(C(=O)CN1C(=O)c3ccccc3C1=O)C(C)(C)c1ssc(=S)c1-2,-0.8%,12.6µM*
CCOc1cccc(C2c3[nH]c4ccccc4c3CCN2C(=O)CSCc2ccc(F)cc2)c1 (stereo not given),8.3%,-2.5%
FC(F)(F)c1ccccc1-c1nc(NCc2cccs2)c2ccccc2n1,-5.4%,12.2%
O=C(Oc1oc(-c2ccco2)nc1C=Nc1ccccc1)c1ccco1,14.1µM*,15.8µM*
COc1cc(NC(=O)c2cccs2)c(C(=O)OCC(=O)NC(=O)NC(C)(C)C)cc1OC,-13.5%,?
CCCN1CCC(NC(=S)Nc2ccc(C(=O)OCC)cc2)CC1,-1.5%,-13.9%
CC(=O)c1ccc(NC(=O)c2ccc(-c3nc(CSc4ccc(C)cc4)c(C)o3)cc2)cc1,-2.2%,?
Cc1c(C(=O)Nc2ccc(F)cc2)oc2ccc(S(=O)(=O)N3CCCCCC3)cc12,-0.4%,31.6µM*
COc1ccccc1C(=O)Nc1cc2ccccc2oc1=O,20.2%,3.1%
Cc1cccc(C(=O)N2CCc3cc(CNC(=O)c4cc5ccccc5[nH]4)ccc32)c1,-0.7%,31.6µM*
Cc1ccc(C(=O)N/C(=C\c2cccs2)C(=O)NCc2cccnc2)cc1,4.1%,13.3%
CCS(=O)(=O)n1nc(-c2ccc(C)cc2)nc1N,-2.3%,-1.3%
O=C(Nc1nc(=O)c2ccccc2s1)c1ccc(F)cc1,0.6%,?
Cc1ccc(-c2nnc(Nc3cccc(Cl)c3)c3ccccc23)cc1S(=O)(=O)N1CCCCC1,-2.3%,7.94µM*
CCCOc1ccc(C(=O)NC(=S)Nc2nc3ccc(C)cc3s2)cc1,6.8%,25.1µM*
C/C(=C\c1ccc(C(=O)O)cc1)c1ccc2c(c1)C(C)(C)CCC2(C)C,-8.4%,6.31µM*!
